By inhibition is commonly meant the drop in the measured response relative to a control, in per cent.

SMILES strings stand for the structures.

Type in all cases: functional
The target of assay [1] is Solute carrier family 2, facilitated glucose transporter member 1 (Homo sapiens) (UniProt P11166). Put plainly: ST_JUDE_LEISH: Cytotoxicity at 2uM final concentration against transgenic Leishmania Mexicana promastigotes LmGLUT1 that are glucose transport deficient and complemented with the human glucose transporter GLUT1. Activity is measured by DNA content using SYBR green in vitro.

The target of assay [2] is Hexose transporter 1 (Plasmodium falciparum) (UniProt O97467). Put plainly: ST_JUDE_LEISH: Cytotoxicity at 2uM final concentration against transgenic Leishmania Mexicana promastigotes LmPfHT that are glucose transport deficient and complemented with the Plasmodium falciparum hexose transporter. Activity is measured by DNA content using SYBR green in vitro.
Assay [3] has as its target Glucose transporter (Leishmania mexicana) (UniProt O61059). Put plainly: ST_JUDE_LEISH: Cytotoxicity at 2uM final concentration against transgenic Leishmania Mexicana promastigotes LmGT2 that are glucose transport deficient and complemented with the L. Mexicana glucose transporter 2. Activity is measured by DNA content using SYBR green in vitro.

Chain of Solute carrier family 2, facilitated glucose transporter member 1 (Homo sapiens) (P11166 whole entry): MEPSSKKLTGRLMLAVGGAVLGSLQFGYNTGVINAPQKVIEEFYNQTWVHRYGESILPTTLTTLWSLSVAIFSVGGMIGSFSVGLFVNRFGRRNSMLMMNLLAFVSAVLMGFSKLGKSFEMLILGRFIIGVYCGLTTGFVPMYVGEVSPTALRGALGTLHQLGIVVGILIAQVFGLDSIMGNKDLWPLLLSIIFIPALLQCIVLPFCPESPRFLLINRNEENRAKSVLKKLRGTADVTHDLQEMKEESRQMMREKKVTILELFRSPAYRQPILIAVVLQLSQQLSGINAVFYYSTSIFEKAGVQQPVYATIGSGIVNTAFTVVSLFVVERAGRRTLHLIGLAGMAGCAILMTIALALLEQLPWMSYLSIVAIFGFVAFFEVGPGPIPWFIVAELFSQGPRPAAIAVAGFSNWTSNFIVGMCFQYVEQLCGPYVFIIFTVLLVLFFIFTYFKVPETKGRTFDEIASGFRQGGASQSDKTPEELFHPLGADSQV

Regarding `O=C(Nc1ccc([N+](=O)[O-])cc1)Nc1cc(OCC(F)(F)F)cc(OCC(F)(F)F)c1`, the inhibition in assay [1] was determined as 4.64%; in assay [2], 5.79%; in assay [3], 4.56%.

`O=C(Nc1cccc(-c2nn3ncccc3c2-c2ccnc(Nc3cccc(C(F)(F)F)c3)n2)c1)c1c(F)cccc1F`: the inhibition in assay [1] was 2.16%; in assay [2], 3.08%; in assay [3], -0.92%.

Take `O=C(C=Cc1ccc(Cl)c(Cl)c1)NCCCCCN1CCCC(CCCNC(=O)c2ccc3c(c2)OCO3)C1` (stereo not drawn): the results for the inhibition in assay [1], in assay [2] and in assay [3] were 2.29%, 0.94% and -0.94%, respectively.

Take `Cc1cc(-c2nc3ccc(N4CCN(C)CC4)cc3[nH]2)nn1Cc1cc(Cl)ccc1OCC(C)C`: the inhibition stood at 1% in assay [1], 1.76% in assay [2] and 0.44% in assay [3].

`Cc1ccc(CNC(=O)[C@H](Cc2ccccc2)Nc2cc(C)nc(NCc3ccccc3C)n2)cc1`: the inhibition turned out to be 5.69% in assay [1], 5.01% in assay [2] and 2.6% in assay [3].

Consider `Nc1cc(-c2ccc3ccccc3c2)nc2ccccc12`, for which the values for the inhibition in assay [1], in assay [2] and in assay [3] were 31.2%, 26.8% and 13.7%, respectively.

For the compound `CCOc1ccc(NC(=O)c2cn3nc(-c4ccc(OCC)cc4)cc3nc2C2CCNCC2)cc1`, the inhibition in assay [1] is 1.5%; in assay [2], 2.58%; in assay [3] it was 3.37%.

Regarding `CN(C)CCNCc1nc(-c2ccc3c(Nc4ccc(Cl)cc4F)ccnc3c2)cs1`, the inhibition stood at 9.87% in assay [1], 8.58% in assay [2] and 10.1% in assay [3].

As to `Nc1ncc(Cc2ccc3c(ccc4ccccc43)c2)c(N)n1`, the inhibition is 14.2% in assay [1], 12.7% in assay [2] and 11.9% in assay [3].

`Cn1ccnc1-c1nc2ccccn2c1NCC(=O)Nc1ccccc1N1CCCCC1`: the inhibition in assay [1] was -1.68%; in assay [2], -2.15%; in assay [3] it was 0.02%.

Turning to `CCN(CCNC(=O)Nc1cc(C(F)(F)F)cc(C(F)(F)F)c1)c1cccc(C)c1`, the inhibition in assay [1] worked out at 5.44%; in assay [2], 4.69%; in assay [3], 5.45%.

Regarding `N#Cc1ccccc1N1CCN(C2CCC(NC(=O)c3n[nH]c4cc(C(F)(F)F)ccc34)CC2)CC1` (stereo not drawn), the inhibition stood at 2.94% in assay [1], 1.88% in assay [2] and 0.43% in assay [3].

Turning to `Cc1cc(NC(=O)[C@H](CC2CCCCC2)Nc2ccc(C#N)c3ccccc23)ccc1F`, the inhibition in assay [1] came to 5.97%; in assay [2], 7.28%; in assay [3], 1.62%.

Take `O=C(/C=C/c1ccc(Cl)c(Cl)c1)NCCCCCN1CCC(NC(=O)Nc2ccc3c(c2)OCO3)CC1`: the inhibition in assay [1] turned out to be 0.33%; in assay [2], 2.53%; in assay [3] it was 4.27%.

Consider `Cc1nn(C)cc1C(C)Nc1nncc(-c2ccc(C(F)(F)F)cc2)n1` (stereo not drawn), for which the inhibition in assay [1] came out at 2.34%; in assay [2], 2.27%; in assay [3], 3.38%.

As to `COc1ccc2ncc(F)c(NC(=O)C3CCC(NCc4cc5cc(F)cc(F)c5[nH]4)CC3)c2n1` (stereo not drawn), the values for the inhibition in assay [1], in assay [2] and in assay [3] were 68.5%, 78.5% and 82.5%, respectively.

Turning to `COc1cccc(C(O)CNc2ccnc(Nc3cccc(-c4csc(C)n4)c3)n2)c1` (stereo not drawn), the results for the inhibition in assay [1], in assay [2] and in assay [3] were 1.26%, -0.04% and 1.05%, respectively.

With `CC(C)(C)c1ccc(CN2CCC(CNC(=O)c3cc(-c4ccccc4)nc4ccccc34)CC2)cc1`, the values for the inhibition in assay [1], in assay [2] and in assay [3] were -2.07%, 0.33% and -1.73%, respectively.

For `CC(C)c1cc2c(ccc3nc(N)nc(N)c32)[nH]1`, the figures for the inhibition in assay [1], in assay [2] and in assay [3] were 9.81%, 31% and 8.49%, respectively.

Consider `Cc1ccc(NC(=O)c2ccc(CN3CCCN(Cc4cccc(C#N)c4)CC3)cc2)cc1F`, for which the inhibition in assay [1] is 4.02%; in assay [2], 2.41%; in assay [3], 2.02%.

With `O=C(Nc1ccc(C(F)(F)F)cc1)c1ccc(S(=O)(=O)NCC2CCCN(CC3CCCCC3)C2)cc1` (stereo not drawn), the values for the inhibition in assay [1], in assay [2] and in assay [3] were 2.94%, 2.24% and 1.65%, respectively.

Consider `Nc1cccc(CNCc2ccc(-c3cccc(-c4nc5ccccc5[nH]4)c3)cc2)c1`, for which the results for the inhibition in assay [1], in assay [2] and in assay [3] were 1.2%, 0.24% and -0.54%, respectively.

In the case of `CC1(C)NC(N)=NC(=N)N1OCCCCCOc1ccccc1`, the inhibition in assay [1] was determined as 0.42%; in assay [2] it was 0.8%; in assay [3] it was 1.28%.

In the case of `O=C1COc2ccccc2N1C/C=C(\CN1CCC(c2ccccc2)CC1)c1cc(Cl)cc(Cl)c1`, the inhibition in assay [1] turned out to be 1.77%; in assay [2], 1.99%; in assay [3], 1.69%.

For `CN1CCN(Cc2ccc(-c3ccc4c(Nc5cc(O)c(F)cc5Cl)ccnc4c3)o2)CC1`, the inhibition in assay [1] worked out at 4.84%; in assay [2], 2.61%; in assay [3], 2.56%.

On to `c1ccc(-c2n[nH]cc2Nc2ccnc3ccccc23)nc1`, for which the inhibition in assay [1] stood at 5.35%; in assay [2] it was 3.76%; in assay [3] it was 3.97%.

For the compound `CCN(CC)CCn1c(=N)n(CC(O)c2ccc(Cl)c(Cl)c2)c2ccccc21` (stereo not drawn), the inhibition in assay [1] was 7.87%; in assay [2], 5.43%; in assay [3], 12.9%.

With `Cc1cc(CN2CCCC(OC(c3ccc(F)cc3)c3ccc(F)cc3)C2)ccc1O` (stereo not drawn), the figures for the inhibition in assay [1], in assay [2] and in assay [3] were 9.25%, 4.88% and 0.78%, respectively.

Turning to `Cc1cc(N[C@@H](CC(C)C)C(=O)Nc2ccccc2)nc(NCc2ccccc2C)n1`, the inhibition was 8.7% in assay [1], 8.35% in assay [2] and 5.01% in assay [3].

As to `CS(=O)(=O)c1cccc(-c2cnc3[nH]cc(-c4cccc(CCN)c4)c3c2)c1`, the inhibition in assay [1] came to 4.65%; in assay [2], 3.48%; in assay [3], 8.44%.

`C=C(NC(=O)c1cc(C)cc(C)c1)C(=O)OC`: the inhibition was 0.48% in assay [1], -0.44% in assay [2] and 0.67% in assay [3].

On to `CCCCCCOc1ccc2ccccc2c1CNCCCCCCNCc1c(OCCCCCC)ccc2ccccc12`, for which the figures for the inhibition in assay [1], in assay [2] and in assay [3] were 16.8%, 21.5% and 7.86%, respectively.

As to `CN1CCc2ccc(NC(=O)Nc3ccc(Cl)c(Cl)c3)cc2C1`, the values for the inhibition in assay [1], in assay [2] and in assay [3] were 4.69%, 3.67% and 3.54%, respectively.

Take `CN1CCN(C(C(=O)NCc2cc(Cl)cc(Cl)c2)c2ccc(NC(=O)Nc3ccccc3)cc2)CC1` (stereo not drawn): the results for the inhibition in assay [1], in assay [2] and in assay [3] were 2.24%, 1.94% and 1.21%, respectively.

Consider `c1cc(-c2cc3ccc(C4=NCCN4)cc3[nH]2)ccc1C1=NCCN1`, for which the values for the inhibition in assay [1], in assay [2] and in assay [3] were 1.68%, 2.57% and 0.39%, respectively.

As for `O=C(Nc1ccc(S(=O)(=O)N2CCCCCC2)cc1)c1cc(-c2ccccc2O)n[nH]1`, the inhibition in assay [1] is 9.89%; in assay [2], 8.12%; in assay [3], 8.68%.

`O=C(Nc1cccc(CN2CCCN(Cc3cccc(F)c3)CC2)c1)c1ccc(Cl)c(Cl)c1`: the inhibition in assay [1] was 4.11%; in assay [2], 2.83%; in assay [3] it was 6.5%.

Take `CCC(CC)N1CCN(CC(=O)Nc2ccc([N+](=O)[O-])cc2C(=O)Nc2cccc(OC)c2)CC1`: the inhibition came to 3.1% in assay [1], 1.8% in assay [2] and 1.35% in assay [3].

In the case of `CC(C)C[C@H](Nc1ccnc(NCC2CCCCC2)n1)C(=O)NCCOc1ccccc1`, the inhibition in assay [1] is 2.57%; in assay [2] it was 3.02%; in assay [3], 2.47%.

Regarding `CN1CCC(NCc2cccc(-c3cccc(S(=O)(=O)NCc4ccccc4)c3)c2)CC1`, the inhibition in assay [1] is 4.86%; in assay [2], -2.65%; in assay [3] it was 2.47%.

As for `CN(Cc1ccccc1)C1CCCN(c2cc(NC(=O)c3cccs3)ccn2)C1` (stereo not drawn), the inhibition is 0.77% in assay [1], -0.06% in assay [2] and 0.5% in assay [3].

`Cc1ccc(Cn2c(N3CCC(C(=O)NCc4cccs4)CC3)nc3ccccc32)cc1`: the inhibition came to 1.76% in assay [1], 2.67% in assay [2] and 7.85% in assay [3].

For the compound `CC(C)c1cc(Oc2c(I)cc(CCNC(=N)N)cc2I)ccc1O`, the inhibition is -0.6% in assay [1], -0.01% in assay [2] and -2.44% in assay [3].

With `Cc1ccn2c(C(=O)N3CCN(c4cccc5c4nc(-c4ccoc4)n5Cc4ccccn4)CC3)c(C)nc2c1`, the values for the inhibition in assay [1], in assay [2] and in assay [3] were 2.33%, 1.01% and -0.49%, respectively.

Turning to `CS(=O)(=O)c1ccc(CCNCc2ccc(-c3ccc(CNC4Cc5ccccc5C4)cc3)nc2)cc1`, the inhibition in assay [1] was -0.55%; in assay [2], -0.45%; in assay [3] it was 2.3%.

Take `CCOc1cc(Cc2cnc(N)nc2N)cc(OC)c1OC`: the values for the inhibition in assay [1], in assay [2] and in assay [3] were -1.63%, -0.5% and -0.04%, respectively.
